We go through 42 molecules from PubChem BioAssay AID1508625 (Wald Lab, School of Medicine, Case Western Reserve …, 2021).

A short description of this test: enhancers of NK cell killing of ovarian tumor cells, primary screen, imaging, OVCAR3, primary NK cells, calcein-AM imaging (AID 1508625).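 Also: compound given to NK cells 16 h before adding targets at 1.5 to 1 ratio.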 To be noted: OVCAR3 lysis by primary NK cells, at 5 µM; z-score: measured here: robust Z-score, single-point normalisation.

On to `COc1cccc(Nc2ncnc3sc(C)c(S(=O)(=O)N4CCC(C)CC4)c23)c1`, for which the corrected activity, negative = more killing is -2.61% and the z-score is -0.65.
Turning to `Cc1cccn2c(=O)c3cc(C(=O)N(CC(C)C)CC(C)C)sc3nc12`, the corrected activity, negative = more killing is -8.5% and the z-score is -2.41.
Consider `CNC(=O)C(C)Oc1cccc(Cl)c1` (centres undefined), for which the corrected activity, negative = more killing was -2.63% and the z-score was -1.46.
The matching figures for `CCC(C)NC(=O)Cn1c(=O)n(-c2cc(OC)cc(OC)c2)c(=O)c2sccc21` (centres undefined): -7.6% and -2.16.
The matching figures for `Brc1ccc(-c2noc(CSc3ccccc3)n2)cc1`: -0.336% and -0.187.
`Cc1ccc(NC(=O)CSc2nc3c([nH]c4ccccc43)c(=O)n2-c2ccc(F)cc2)cc1`: the corrected activity, negative = more killing is -5.11% and the z-score is -1.27.
The matching figures for `COc1cccc(-n2c(SCC(=O)Nc3ccccc3F)nc3c([nH]c4ccccc43)c2=O)c1`: -10.8% and -2.69.
The matching figures for `O=C(O)CN1C(=O)c2cccc3c(Br)ccc1c23`: -4.58% and -2.46.
The matching figures for `Cc1cc(C)c(C=Nc2ccc(-c3ccccc3[N+](=O)[O-])cc2)c(C)c1`: -4.49% and -1.91.
Consider `COc1ccccc1OCc1cccc([N+](=O)[O-])c1`, for which the corrected activity, negative = more killing is -5.65% and the z-score is -3.15.
The matching figures for `CCC(C)NC(=O)c1ccc2c(=O)n(CCN(CC)CC)c(=S)[nH]c2c1` (centres undefined): -4.1% and -1.09.
The matching figures for `CCOc1ccc(-n2c(SCC(=O)Nc3ccc(C)cc3)nc3c([nH]c4ccccc43)c2=O)cc1`: -5.11% and -1.27.
The matching figures for `O=C(CCCn1c(=S)[nH]c2cc3c(cc2c1=O)OCO3)N1CCN(Cc2ccc3c(c2)OCO3)CC1`: -2.04% and -0.54.
Consider `CCOc1ccc(C2C(N3C(=O)c4cccc([N+](=O)[O-])c4C3=O)C(=O)N2c2cc(Cl)ccc2C)cc1` (centres undefined), for which the corrected activity, negative = more killing was -3.8% and the z-score was -1.18.
Regarding `Cc1cc(Nc2ncnc3sc4c(c23)CCCC4)ccc1Br`, the corrected activity, negative = more killing is -1.91% and the z-score is -1.03.
The matching figures for `FC(F)(F)c1ccc(Oc2cccc(C(F)(F)F)c2)nc1`: -1.98% and -1.1.
The matching figures for `COc1ccc(Cc2nc3c4c5c(sc4ncn3n2)C(C)(C)NC(C)(C)C5)cc1OC`: -2.36% and -1.03.
The matching figures for `O=C(COc1ccccc1)NCCSc1nc2ccccc2s1`: -4.8% and -1.81.
Consider `COC(=O)c1ccc(COC(=O)c2cnccn2)cc1`, for which the corrected activity, negative = more killing is -1.44% and the z-score was -0.802.
`COc1cc2c(cc1NC(=O)Nc1cc3oc4ccccc4c3cc1OC)oc1ccccc12`: the corrected activity, negative = more killing is -6.21% and the z-score is -1.85.
As to `Cc1ccc(-n2nc(C)c(C=Cc3onc(C)c3[N+](=O)[O-])c2C)cc1`, the corrected activity, negative = more killing was -6.18% and the z-score was -1.84.
The matching figures for `COc1cc(C(=S)N2CCCCC2)ccc1OC(=O)c1ccc(C)cc1`: -4.49% and -1.39.
As for `COc1ccccc1N1CCN(C(=O)c2ccc(Cn3c(=S)[nH]c4cc5c(cc4c3=O)OCO5)cc2)CC1`, the corrected activity, negative = more killing was -5.34% and the z-score was -1.42.
The matching figures for `CC1CCCN(c2ncnc3scc(-c4ccccc4)c23)C1` (centres undefined): -2.34% and -0.85.
With `COc1ccc(CNCC2OCCc3ccccc32)cc1OC` (centres undefined), the corrected activity, negative = more killing is -5.1% and the z-score was -1.95.
The matching figures for `O=C(O)CSCCC(=O)Nc1ccc(F)cc1`: -7.17% and -1.93.
The matching figures for `N#Cc1cccn1Cc1ccccc1Cl`: -4.07% and -1.1.
Turning to `CON1C(=O)C(C)(C)N(OC)C(=O)C1(C)C`, the corrected activity, negative = more killing is 2.31% and the z-score is 0.733.
Consider `c1ccc2nn(C34CC5CC(CC(C5)C3)C4)nc2c1`, for which the corrected activity, negative = more killing was -1.32% and the z-score is -0.685.
As to `CCOc1ccccc1NC(=O)CC1Sc2ccc(C(F)(F)F)cc2NC1=O` (centres undefined), the corrected activity, negative = more killing is -3.99% and the z-score is -2.14.
The matching figures for `O=C1NC(=S)N(c2ccc(Cl)cc2)C(=O)C1=Cc1cc(Br)ccc1O`: -3.58% and -1.85.
The matching figures for `CCOC(=O)c1cnc(SCc2ccccc2Cl)nc1N`: -1.75% and -0.473.
The matching figures for `CCOc1ccc(OCC)c(NC(=O)C2(S(=O)(=O)c3ccc(Cl)cc3)CC2)c1`: -4.65% and -1.32.
Regarding `CC(C)(C)c1ccc(C(=O)Nc2ccc(Cl)c(NC(=O)c3ccccc3)c2)cc1`, the corrected activity, negative = more killing is -4.21% and the z-score was -1.49.
On to `Cc1ccccc1N1C(=O)c2ccc(C(=O)Nc3cccc([N+](=O)[O-])c3)cc2C1=O`, for which the corrected activity, negative = more killing is -3.72% and the z-score was -1.15.
The matching figures for `C=CCn1c(-c2ccc3[nH]c(C)c(C)c3c2)n[nH]c1=S`: -6.13% and -2.23.
The matching figures for `COc1ccc(-n2c(=S)[nH]c3cc(C(=O)NCc4ccc(Cl)cc4)ccc3c2=O)cc1`: -2.4% and -0.763.
The matching figures for `CCc1ccc(-n2c(CCC(=O)O)ccc2-c2ccc(F)cc2)cc1`: -1.11% and -0.331.
For `Cc1ccc2nc(-c3ccc(Cl)c(NC(=O)Cc4ccccc4)c3)oc2c1`, the corrected activity, negative = more killing was -3.3% and the z-score was -1.77.
The matching figures for `CC(C)(C)c1ccc(-c2nc3cc(NC(=O)Cc4ccccc4)ccc3o2)cc1`: -3% and -1.06.
The matching figures for `Cc1cccc(OCCn2c(=N)n(CC(N)=O)c3ccccc32)c1`: -6.66% and -1.99.
The matching figures for `CC(=NNC(=S)Nc1cccc(C)c1)c1cccc(N)c1`: -5.28% and -2.08.
